CIT2 TOR yeast = modulators of TOR pathway CIT2-GFP in S. cerevisiae. S. cerevisiae CIT2-GFP strain, flow cytometry, 3 h; 100 means same as DMSO wells. GFP response vs DMSO, % at 10 µM. hit rate 0.065% among 320,000. AID 2029;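 active = GFP response relative to DMSO above a set limit, near the screen mean plus 3 SD, cut at about 150% in these data; inconclusive = Fewer than 70 cells measured for a yeast strain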;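 note: ratio of well median GFP fluorescence to mean of DMSO wells on the plate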
MEP2 TOR yeast = modulators of TOR pathway MEP2-GFP in S. cerevisiae; S. cerevisiae MEP2-GFP strain, flow cytometry GFP, 3 h; 100% = DMSO control level; GFP response vs DMSO, % at 10 µM; hit rate 0.51% among 330,000;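 active = GFP response versus DMSO above a set limit, roughly screen mean plus 3 SD, cut at about 180% in these data; inconclusive = fewer than 70 cells counted for a yeast strain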;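 note: median GFP fluorescence of the barcode-gated MEP2-GFP cells per well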
AGP1 TOR yeast = alters AGP1-GFP fluorescence in TOR pathway yeast screen. GFP response vs DMSO, % at 10 µM. S. cerevisiae AGP1-GFP multiplex flow cytometry, 3 h; GFP as percent of DMSO wells. hit rate 0.02% among 320,000;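 active = GFP response relative to DMSO above a set limit, near screen average plus 3 SD, cut at about 150% in these data; inconclusive = fewer than 70 cells counted for the yeast strain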;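 note: median GFP channel fluorescence of the gated AGP1 strain per well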
LAP4-GFP MLPCN = modulators of TOR pathway LAP4-GFP in S. cerevisiae. S. cerevisiae LAP4-GFP multiplex, flow cytometry GFP, 3 h; median GFP as percent of DMSO wells. AID 2023. hit rate 0.34% among 320,000. GFP response vs DMSO, % at 10 µM;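 active = GFP response vs DMSO above a set limit, about the screen mean plus 3 SD, cut at about 150% in these data; inconclusive = under 70 cell events counted for the yeast strain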
RPL19A TOR yeast = yeast TOR pathway RPL19A-GFP modulation; S. cerevisiae RPL19A-GFP strain, flow cytometry, 3 h; hits give low values; percent response vs DMSO, % at 10 µM; hit rate 0.3% among 330,000;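 active = percent response vs DMSO below 50%; inconclusive = fewer than 70 events counted for the yeast strain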;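 note: median channel GFP fluorescence of the barcoded RPL19A-GFP strain; ratio of sample median GFP to plate DMSO average so 100% = DMSO; lower means less RPL19A-GFP as with rapamycin TOR inhibition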
* hit, by the source's call; ? = inconclusive; . = no result shown; [ ] = dose if it differs, or a comment. Compounds with a hit are over-represented: about 0.93% of the library has one in this group of screens.

SMILES	CIT2 TOR yeast	MEP2 TOR yeast	AGP1 TOR yeast	LAP4-GFP MLPCN	RPL19A TOR yeast
CCOc1cc(C(=S)N2CCCCC2)ccc1OS(=O)(=O)c1ccc(Br)cc1	104	93	98	96	102
CCOC(=O)C1C(=O)C=C(c2ccc(C)cc2)CC1c1ccco1 (centres undefined)	92	240*	91	113	91
CC(OC(=O)c1ccccc1CCc1ccccc1)C(N)=O (centres undefined)	?	373*[may fluoresce violet]	?	78	22*[may fluoresce violet]
Cc1cccn2c(=O)c3cc(C(=O)NCC4CCCO4)c(=N)n(C4CCCCC4)c3nc12 (centres undefined)	?	608*[may fluoresce violet]	?	80	52
CCCCCCCCOc1ccc(C2OC34CCCCC3C(C#N)(C#N)C2(C#N)C(=N)O4)cc1 (centres undefined)	?	376*[may fluoresce violet]	29	84	49*[may fluoresce violet]
Cn1ccnc1SCC(=O)Nc1cc(F)ccc1F	168*[may fluoresce green]	112	121	111	94
N#CC1=C(SCC(=O)Nc2ccc(C(=O)O)cc2)NC(=O)CC1c1ccco1 (centres undefined)	92	102	96	103	95
Cc1cc(N2CCOCC2)nc2ccc(NC(=O)C3CCC(C)CC3)cc12 (centres undefined)	?	184*[may fluoresce violet]	24	95	57
CC(C)(Oc1ccc(Cl)cc1)C(=O)NCc1ccc(S(N)(=O)=O)cc1	?	244*[may fluoresce violet]	16	68	52
CC(C)(C)NC(=O)COc1ccccc1C#N	93	95	93	94	93
COc1cc(C(=O)NCc2nnc(SCC(=O)N3CCCc4ccccc43)o2)cc(OC)c1OC	107	105	105	96	103
Cc1cccc(CSc2cccc3cccnc23)c1	89	102	85	164*	93
CN(C)S(=O)(=O)c1cc(NC(=O)CN2CCN(c3ccccc3F)CC2)ccc1Cl	100	115	108	112	101
O=C(Cn1ccc([N+](=O)[O-])n1)NCc1ccccc1	96	88	100	116	93
O=C(OCC(=O)N1CCN(C(=O)c2ccco2)CC1)c1cn(-c2ccccc2)nc1-c1ccccc1	92	102	103	100	90
O=C1c2ccc([N+](=O)[O-])cc2C(=O)N1c1ccc(Cl)cn1	98	89	98	107	95
N#Cc1ccc(CN2CCN(C(=O)c3cc(Cl)c4c(c3)OCCO4)CC2)cc1	94	100	102	109	99
COc1ccc(N2CCN(c3nc4c(C)cccn4c(=O)c3/C=C(\C#N)C(N)=O)CC2)cc1	105	195*	17	80	68
COc1cc(C)ccc1OCc1cc(C(=O)N2CCN(C)C[C@@H]2c2ccccc2)no1	108	102	104	117	101
CCc1ccc(/C=C2\Oc3c(ccc(O)c3CN3CCN(CCO)CC3)C2=O)cc1	?	192*[may fluoresce violet]	20	96	45*[may fluoresce violet]
CC(=O)Nc1ccc(S(=O)(=O)N2CCCCC2c2cccnc2)cc1 (centres undefined)	73	93	90	84	92
COc1ccc(NC(=O)Nc2ccon2)c(OC)c1	143	195*	104	132	107
Cc1ccc(N2C(=O)C(NC(=O)c3ccccc3)(C(F)(F)F)C3=C2CC(C)(C)CC3=O)cc1 (centres undefined)	106	103	96	98	103
Cc1cccc(NC(=O)CN2C(=O)N/C(=C\c3ccc(-c4cccc(C(=O)O)c4)o3)C2=O)c1	?	215*[may fluoresce violet]	?	84	43*[may fluoresce violet]
O=C(c1ccco1)N1N=C(c2ccco2)CC1c1ccc(Cl)cc1Cl (centres undefined)	103	101	102	99	102
SMILES	CIT2 TOR yeast	MEP2 TOR yeast	AGP1 TOR yeast	LAP4-GFP MLPCN	RPL19A TOR yeast
O=C(COc1ccc2c3c(c(=O)oc2c1)CCC3)N1CCCCC1	96	103	93	97	101
c1cnc2c(SCc3ccc(-c4nnco4)cc3)cccc2c1	106	195*	43	104	.
N/C(=N\OC(=O)c1ccc2ccccc2c1)c1ccccc1Cl	160*	96	65	123	89
COc1ccc(-c2cc(C(=O)Nc3ccccc3)on2)cc1	89	87	90	99	92
CCOC(=O)c1[nH]c2ccccc2c1N=CN(CC)CC	?	556*[may fluoresce violet]	.	88	40*[may fluoresce violet]
COc1cccc(C(=O)C(C#N)=C(SC)SC)c1	71	93	96	171*	95
Cc1cccn2c(=O)c(/C=C(\C#N)C(=O)NCc3ccco3)c(N3CCCCC3)nc12	?	178*[may fluoresce violet]	16	89	62
CCCCCn1c(-c2ccco2)nc2nc3ccccc3nc21	?	209*[may fluoresce violet]	83	111	96
COc1ccccc1N1C(=O)C=C(Sc2nc(C)cc(C)n2)C1=O	103	108	105	104	105
O=C(Nc1c2c(nn1-c1ccc([N+](=O)[O-])cc1)CS(=O)(=O)C2)C1CC1	?	127	17	83	40*[may fluoresce violet]
CCOc1cc(C)c(S(=O)(=O)N2CCCC2)cc1C	65	93	91	154*	86
COc1cc(Cl)c(C)cc1NC(=O)CSc1cc(Cl)ccc1Cl	108	96	99	102	109
CCCC(=O)Nc1nn(C)c2nc3c(C)cccc3cc12	?	565*[may fluoresce violet]	.	102	39*[may fluoresce violet]
Cc1ccc(N=Cc2nc(-c3ccco3)oc2O)cc1	92	95	91	119	91
COc1cccc(/C=N/NC(=O)CCC(=O)Nc2ccc(Br)cc2)c1	149	195*	96	136	107
C[C@H](NC(=O)c1ccco1)C(=O)N1CCCC1	89	92	85	80	93
COc1ccc(C2=NN(c3ccc(C=O)cc3)C(c3ccccc3)C2)cc1 (centres undefined)	59	132	10	93	89
CC1(C)CCN2CCC(C)(C)c3c(O)ccc1c32	191*	234*	107	164*	113
COc1cc(-c2nnc3sc(C4CCCCC4)nn23)cc(OC)c1OC	?	546*[may fluoresce violet]	.	107	43*[may fluoresce violet]
CCc1ccc2c(c1)C1(NN=C(c3cccc4ccccc34)S1)C(=O)N2 (centres undefined)	89	92	78	168*	71
O=C(NCc1cccnc1)c1cnc2n(c1=O)CCS2	164*	250*	114	188*	104
OCC[C@@H]1C[C@@H](O)[C@H](O)[C@@]2(CCc3ccccc3CO2)O1	96	102	100	92	95
CCOc1ccc(Nc2ccc(C(=O)O)cc2[N+](=O)[O-])cc1	70	115	90	161*	98
